According to PubChem BioAssay (NCI):
This is part of a sample that, as a whole, favours compounds with a hit. Of some 83,000 tested, about 20% had one in any assay.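 How to read the values: 0–100, growth inhibition (40 = 60% inhibited); 0, no net growth; -100 to 0, cell death (-40 = 40% of starting cells died; -100 = all dead).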 Unmarked numbers belong to inactive results. Calls of active or inactive are those of the source. The calls were made as follows: active = growth percent below 10; inactive = the rest.

Tests used:
Test in all cases: NCI-60 one-dose screen, 48 h (100 = growth as untreated, 0 = no growth, -100 = all killed)
Conditions in all cases: 10 µM unless noted
[1] = system: NCI-H23 lung
[2] = system: NCI-H226 lung
[3] = system: NCI-H322M lung
[4] = system: HOP-62 NSCLC
[5] = system: NCI-H460 lung
[6] = system: HOP-92 NSCLC
[7] = system: NCI-H522 lung
[8] = system: A549/ATCC NSCLC
[9] = system: 786-0 renal
[10] = system: COLO 205 colon
[11] = system: DU-145 prostate
[12] = system: K-562 leukemia
[13] = system: MALME-3M melanoma
[14] = system: MDA-MB-231 breast
[15] = system: RXF 393 renal
[16] = system: SF-268 CNS
[17] = system: SF-295 CNS
[18] = system: SF-539 CNS
[19] = system: UACC-257 melanoma
[20] = system: M14 melanoma

Row | Compound | growth [1] | growth [2] | growth [3] | growth [4] | growth [5] | growth [6] | growth [7] | growth [8] | growth [9] | growth [10] | growth [11] | growth [12] | growth [13] | growth [14] | growth [15] | growth [16] | growth [17] | growth [18] | growth [19] | growth [20]
1 | Cn1c2ccccc2c2ssc(=S)c21 | 92.4% | 105% | 89.9% | 110% | 106% | 88.6% | 85.7% | 99.7% | 98.5% | 116% | 116% | 82.9% | 81.9% | 99.9% | 108% | 103% | 97.3% | 97.5% | 98.8% | 89.3%
2 | Cc1cccc(Cc2cnc(NC(=O)CCc3ccc(C)o3)s2)c1 | 35.3% | 35.1% | 45.9% | 47.5% | 4.15% (active) | 64.9% | 4.74% (active) | 26.1% | 29.8% | -9.57% (active) | 18.8% | 6.63% (active) | 82.8% | 15.4% | 8.05% (active) | 38% | 10.4% | 2.41% (active) | 79.6% | 11.5%
3 | O=C(O)c1ccc(-c2nn(-c3ccc(C(=O)O)cc3)cc2/C=N/Nc2c(F)c(F)cc(F)c2F)cc1 | 96% | 103% | 99.9% | 99% | 114% | 115% | 89.2% | 97.7% | 112% | 111% | 105% | 105% | 93.7% | 105% | 112% | 93.2% | 102% | 102% | 95.7% | 96.6%
4 | O=C1OC(=O)C2C3CC(c4ccccc43)C12 (stereo not given) | 101% | 110% | 107% | 97.8% | 113% | 72.4% | 105% | 91.7% | 102% | 97.8% | 145% | 111% | 101% | 117% | 116% | 123% | 101% | 103% | 91.8% | 112%
5 | CCC1(C(N)=O)CC2C=CC1CC2 (stereo not given) | 249% | 109% | 114% | 136% | 113% | 94.1% | 99.1% | 102% | 171% | 94.8% | 116% | 113% | 113% | 97.8% | 108% | 110% | 102% | 102% | 77.1% | 91.4%
6 | Oc1ccc(O)c(-[n+]2ccccc2)c1 | 99.4% | 93% | 109% | 94.2% | 105% | 92.6% | 82.7% | 83.8% | 95.3% | 112% | 108% | 107% | 112% | 110% | 106% | 102% | 110% | 108% | 95.1% | 103%
7 | COc1ccc(-c2nnc(SCC(=O)Nc3ccc(C(=O)/C=C/c4ccc(OC)c(OC)c4)cc3)o2)cc1 | 91.9% | 86.2% | 94.6% | 73.6% | 95.1% | 81.3% | 68.4% | 77.7% | 106% | 102% | 93.7% | 61.7% | 100% | 96.6% | 104% | 98.2% | 96.5% | 96% | 73.7% | 105%
8 | OCCOCC(F)(F)F | 104% | 105% | 97.8% | 111% | 108% | 94.9% | 110% | 113% | 113% | 112% | 109% | 97.2% | 99.6% | 124% | 113% | 102% | 103% | 96.7% | 118% | 112%
9 | CN1CCN(CC(O)COc2c(Br)c(Br)c(Br)c3c2OC(C)(C)C3)CC1 (stereo not given) | 82.4% | 99.2% | 73% | 16.4% | 23% | -3.44% (active) | 42.6% | 63.6% | 11.8% | -45.3% (active) | 89.9% | -16.5% (active) | -36.9% (active) | 49.7% | 29.4% | 63.8% | 38.7% | 58.3% | 99.9% | -53.5% (active)
10 | CCCCOc1nc2ccc(Cl)cc2cc1/C=C/C(=O)/C=C/c1ccc(Cl)cc1 | 79.8% | 92.9% | 95.7% | 101% | 103% | 87.1% | 74.8% | 84.4% | 94.1% | 62% | 84.7% | 57% | 104% | 86.5% | 41.6% | 81% | 79.5% | 100% | 84% | 18%
11 | O=C(/C=C/c1ccccc1)Oc1ccc(/C=C/c2cc(OC(=O)/C=C/c3ccccc3)cc(OC(=O)/C=C/c3ccccc3)c2)cc1 | 102% | 91.4% | 90.6% | 82.9% | 100% | 95.8% | 77% | 83.9% | 102% | 97.4% | 104% | 94.8% | 91.2% | 104% | 114% | 99.5% | 101% | 91.8% | 81.7% | 100%
12 | CCc1c(C)c2cc3nc(NCc4ccccc4)oc3c(C)c2oc1=O | 69.7% | 88.1% | 70.2% | 73.7% | 60.3% | 78.1% | 45.5% | 78.6% | 44.4% | 114% | 82.9% | 89.5% | 51.9% | 62.1% | 53.9% | 65.9% | 79.6% | 33.5% | 87.6% | 88.3%
13 | C#CCn1c(-c2cc(OC)c(OC)cc2Br)nc(-c2ccccc2)c1-c1ccccc1 | 42.5% | 66% | 28.6% | 72.8% | 10.8% | 41.9% | 17.4% | 31.2% | 48.8% | 8.73% (active) | 63.9% | 15.1% | 29.3% | 45.7% | 41.3% | 70% | 21.6% | 62.7% | 59.2% | 16.1%
14 | C#CC(=O)/C=C/CCCCCCC#CC(=O)CCC(=O)C#CCCCCCC/C=C/C(=O)C#C | 15% | 122% | 93.5% | 61.2% | 80% | -42.3% (active) | -78.6% (active) | 87.8% | -46.9% (active) | -0.795% (active) | 35.3% | 0.258% (active) | -68.3% (active) | -6.98% (active) | -36.7% (active) | 22.5% | 71.7% | -34.5% (active) | 62.9% | -19.2% (active)
15 | COc1ccc2c(c1)OC(N(C(C)=O)C(C)=O)=C(C#N)C2c1ccc(F)cc1 (stereo not given) | 50.9% | 75.2% | 48.8% | 39.2% | 15.8% | 63.4% | -5.26% (active) | 45.1% | 28.9% | 30.2% | 37.9% | 10.2% | 62.5% | 53.1% | -2.33% (active) | 54.1% | 18.3% | 13.9% | 63% | 20.5%
16 | C=CCOc1ccc(/C(Cl)=N/N=C(\Cl)c2cc(OC)c(OC)c(OC)c2)cc1 | 64.9% | 81.8% | 97.4% | 79.7% | 48% | 65.1% | 37.9% | 59.5% | 98.1% | 72.2% | 70% | 69.4% | 90.9% | 82.4% | 58.7% | 85.5% | 87.9% | 88.8% | 53.3% | 73.4%
